CHT inh: inhibitors of human choline transporter CHT; Q9GZV3; CHT-expressing cells, membrane potential dye, choline response; stronger effect = lower value; B-score at 10 µM; hit rate 0.86% among 310,000;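 active means B-score over 3 SD under the library average, and starting fluorescence ratio not unusually high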;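 further: choline stimulus applied at its EC90 after an EC20 pre-addition; B-score computed on integrated fluorescence ratio after choline addition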
Target sequence (Q9GZV3 whole entry, looked up): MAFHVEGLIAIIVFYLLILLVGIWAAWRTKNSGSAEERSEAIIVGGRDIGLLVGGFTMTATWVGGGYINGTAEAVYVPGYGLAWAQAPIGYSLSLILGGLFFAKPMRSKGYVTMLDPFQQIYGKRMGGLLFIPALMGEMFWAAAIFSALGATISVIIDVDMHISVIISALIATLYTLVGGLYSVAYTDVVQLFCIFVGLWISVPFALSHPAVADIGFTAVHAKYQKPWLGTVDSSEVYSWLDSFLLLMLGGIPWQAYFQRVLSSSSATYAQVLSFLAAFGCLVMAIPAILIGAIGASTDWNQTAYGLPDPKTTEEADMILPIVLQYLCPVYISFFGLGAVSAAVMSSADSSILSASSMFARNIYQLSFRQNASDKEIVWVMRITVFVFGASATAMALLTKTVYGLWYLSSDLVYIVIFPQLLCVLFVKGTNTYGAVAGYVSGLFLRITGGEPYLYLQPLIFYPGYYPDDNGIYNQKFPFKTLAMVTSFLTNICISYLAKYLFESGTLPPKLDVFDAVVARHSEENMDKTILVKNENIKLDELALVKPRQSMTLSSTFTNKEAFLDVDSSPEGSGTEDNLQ
TMEM16A act: activates or potentiates the mouse TMEM16A chloride channel | Q8BHY3 | HEK293 TMEM16A/YFP-H148Q/I152L, iodide quench fluorescence; stronger effect = lower value | B-score at 10 µM | hit rate 0.3% among 340,000;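 active means fluorescence-ratio B-score plate-corrected deviation score at least 3 library SD below zero, with starting fluorescence score within 5 deviations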;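 further: channel opened by trigger with iodide after compound preincubation; score built on the fluorescence ratio of max minus min over baseline; more negative score means more quench and so TMEM16A activation or potentiation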
TMEM16A inh: blocks the mouse calcium-activated chloride channel TMEM16A; Q8BHY3; HEK293 TMEM16A/YFP iodide influx fluorescence, ionomycin; normalized B-score (activity score, 25-100; higher = stronger inhibition) at 10 µM; hit rate 1.2% among 310,000;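 active means ratio plate-corrected score three or more library SD toward inhibition, starting fluorescence score within five deviations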;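 further: score derived from kinetic fluorescence span divided by baseline fluorescence per well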
CHT PAM: allosteric activators of human choline transporter CHT. Q9GZV3. CHT-expressing cells, membrane potential dye, choline EC20; stronger effect = higher value; LV-AA mutant CHT in HEK293 cells. B-score at 10 µM. hit rate 0.49% among 310,000. AID 488977;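 active means initial fluorescence not abnormally high and integrated response B-score, plate-corrected, over 3 SD above library mean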
* marks the source's active call; other numbers are inactive results; i = inactive; . = no result given. Compounds with a hit are over-represented: about 2.3% of the library has one in this group of screens.

SMILES | CHT inh | TMEM16A act | TMEM16A inh | CHT PAM
COc1ccc(Nc2nc(CC(C)=O)ns2)cc1 | i | -16* | i | i
Cc1ccc(S(=O)(=O)c2c(N)n(CCN3CCOCC3)c3nc4ccccc4nc23)cc1C | i | -20* | i | i
NCCCC[C@H]1CN=C(N)N1CC1CCCCC1 | i | i | i | i
Cc1cc(NC(=O)CSc2nc(-c3ccco3)cc(C(F)(F)F)n2)n(-c2ccccc2)n1 | i | i | i | i
CCN1CCC(O)(/C=C/c2ccc(C(C)C)cc2)C(C(=O)/C=C/c2ccc(C(C)C)cc2)C1 (centres undefined) | . | i | . | .
Cc1ccn(C(C)CC(=O)Nc2ccc(-c3ccno3)cc2)n1 (centres undefined) | i | i | i | i
COc1ccc2c(c1)C(SCC(=O)NCCc1ccccc1)CC(C)(C)O2 (centres undefined) | -6.4* | i | i | i
CCC(=O)N1CCN(c2nc3ccc(Br)cc3s2)CC1 | i | i | i | i
CCN(CC)CCSc1nc2ccccc2c(=S)n1-c1ccccc1 | i | . | i | 6.6*
COc1cccc(Oc2cn[nH]c2-c2ccc(O)cc2O)c1 | i | i | i | i
CC(C)c1nc2sc3c(SCC(N)=O)ncnc3c2c2c1CCC2 | i | i | i | i
Cc1csc(NC(=O)CN2C(=O)c3ccccc3C2=O)c1C(N)=O | i | i | i | i
C#CCOCCOCCOCCNc1nc(N2CCN(C(=O)CCCCCCCCCCNC(=O)[C@H](CCCCN)n3cc(C[C@@H](C)CC)nn3)CC2)nc(N2CCN(C(=O)CCCCCCCCCCNC(=O)[C@@H]([C@H](C)O)n3cc(C)nn3)CC2)n1 | i | -18* | i | i
O=C(Nc1cc(S(=O)(=O)N2CCCCC2)ccc1Cl)c1ccccc1NS(=O)(=O)c1ccc(F)cc1 | i | i | 25* | i
NS(=O)(=O)c1ccc(CNC(=O)Cn2nc(C(F)F)cc2C(F)F)cc1 | . | -4.6* | . | .
O=C(O)CC1=C(O)C(=O)N(c2ccccc2)C1c1ccc(Br)cc1 (centres undefined) | i | -13* | i | i
Cc1ccc(C(=O)NNC(=O)c2ccoc2C)s1 | . | i | . | .
CCCCCCCCCS(=O)(=O)N/N=C/c1cccc([N+](=O)[O-])c1 | i | i | 100* | i
CCCN1CCc2c(sc(NC(=S)NC(=O)c3ccccc3)c2C#N)C1 | i | -5.4* | i | i
Cc1ccc(NC(=O)CCn2c(=O)c3cccn3c3ccccc32)cc1C | i | i | i | i
CC(=O)Oc1c(C)cc(Cl)cc1C(=O)Nc1ccc([N+](=O)[O-])cc1Cl | i | i | 100* | i
CC1(C)CC(=O)C(C(c2ccncc2)C2C(=O)CC(C)(C)CC2=O)C(=O)C1 | i | -14* | i | i
CCCN1C(=O)c2ccccc2NC1c1ccc(Cl)c(Cl)c1 (centres undefined) | i | i | i | 7.3*
Cc1cccc2sc(NC(=O)CN3C(=O)C4CC=CCC4C3=O)nc12 (centres undefined) | i | i | i | i
Cc1nn(Cc2ccc(C(=O)NC(C)(C)C)o2)c(C)c1Br | i | i | 25* | i
SMILES | CHT inh | TMEM16A act | TMEM16A inh | CHT PAM
CC(NC(=O)c1cc(S(=O)(=O)N2CCCC2)ccc1Cl)c1ccccn1 (centres undefined) | . | i | . | .
CCC1=NN(C(=O)c2ccc([N+](=O)[O-])cc2)C(O)(c2ccccc2)C1 (centres undefined) | i | i | 25* | i
CC(C)OC(=O)CC1C(=O)NCCN1C(=S)NC(=O)c1ccc(F)cc1 (centres undefined) | i | i | i | i
O=[N+]([O-])c1cc(CN2CCCC2)ccc1Sc1ccc(Cl)cc1 | i | i | i | i
CCOc1cc(CNCCO)cc(Br)c1OCc1ccccc1 | i | i | i | i
CN(C(=O)COC(=O)c1ccccc1NCc1ccco1)c1c(N)n(Cc2ccccc2)c(=O)[nH]c1=O | i | i | i | i
CCc1ccc(NC(=O)c2nc(S(=O)(=O)Cc3ccccc3)ncc2Cl)cc1 | i | i | i | i
Cn1c(SCc2nc(-c3ccccc3)no2)nnc1-c1cccs1 | i | i | i | i
CC1(C)Cc2ccccc2-c2nnc(SCC(=O)N3CCN(c4ccccc4)CC3)n21 | i | i | 25* | i
Cc1ccc(N2C(=O)N(CC(=O)NCc3ccccc3Cl)C(=O)C2C)cc1 (centres undefined) | i | i | i | i
Cc1cc(=O)[nH]c(SCC(=O)Nc2ccc(Br)cc2)c1C#N | i | i | 100* | i
CCc1ccc2oc(-c3ccc(OC)cc3)cc(=Nc3c(C)n(C)n(-c4ccccc4)c3=O)c2c1 | i | i | 100* | i
